Source: article PMC5540273 (PLoS ONE, 2017)

Assays:
Settings in all cases: concentration: 1 μM, replicates: in singlicate; n = 1
[1] = tested on: T1, RSK4(Kin.Dom.1-N-terminal)
T1 construct: gene RPS6KA6

[2] = tested on: T2, RSK4(Kin.Dom.2-C-terminal)
T2 construct: gene RPS6KA6

S6K1 = tested on: S6K1
SBK1 = tested on: SBK1
SGK2 = tested on: SGK2
SGK3 = tested on: SGK3
SGK = tested on: SGK
SIK2 = tested on: SIK2
SIK = tested on: SIK
SLK = tested on: SLK
SNARK = tested on: T3, SNARK
T3 construct: gene NUAK2

SNRK = tested on: SNRK
SRC = tested on: SRC
SRMS = tested on: SRMS
SRPK1 = tested on: SRPK1
SRPK2 = tested on: SRPK2
SRPK3 = tested on: SRPK3
STK16 = tested on: STK16
STK33 = tested on: STK33
STK35 = tested on: STK35
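Further: KINOMEscan kinase panel screen.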

| Compound | %Inh [1] [%] | %Inh [2] [%] | %Inh (S6K1) [%] | %Inh (SBK1) [%] | %Inh (SGK2) [%] | %Inh (SGK3) [%] | %Inh (SGK) [%] | %Inh (SIK2) [%] | %Inh (SIK) [%] | %Inh (SLK) [%] | %Inh (SNARK) [%] | %Inh (SNRK) [%] | %Inh (SRC) [%] | %Inh (SRMS) [%] | %Inh (SRPK1) [%] | %Inh (SRPK2) [%] | %Inh (SRPK3) [%] | %Inh (STK16) [%] | %Inh (STK33) [%] | %Inh (STK35) [%] |
| --- | --- | --- | --- | --- | --- | --- | --- | --- | --- | --- | --- | --- | --- | --- | --- | --- | --- | --- | --- | --- |
| O=C(Nc1n[nH]c2nc(-c3ccccc3)ccc12)C1CC1 [SB-708999] | 30 | 1 | 17 | 9 | 15 | 47 | 23 | 0 | 28 | 12 | 56 | 0 | 0 | 0 | 22 | 23 | 7 | 16 | 0 | 1 |
| COC(=O)Nc1nc2cc(Oc3ccc(NC(=O)Nc4cccc(SC)c4)cc3)ccc2[nH]1.Cl [GW697999] | 0 | 0 | 9 | 0 | 0 | 8 | 11 | 0 | 0 | 33 | 7 | 0 | 61 | 0 | 38 | 17 | 0 | 3 | 0 | 0 |
| Cc1ccc(NC(=O)c2ccnc(N3CCCCC3)c2)cc1-c1ccc(C(=O)NCC2CC2)cc1 [GW775610] | 0 | 39 | 19 | 0 | 5 | 0 | 0 | 0 | 0 | 5 | 0 | 0 | 0 | 0 | 0 | 0 | 14 | 0 | 0 | 0 |
| Fc1cc(Cl)ccc1Nc1ccnc2cc(-c3ccc(CN4CCSCC4)o3)ccc12 [GW560106] | 0 | 87 | 0 | 0 | 0 | 0 | 0 | 81 | 97.2 | 65 | 0 | 0 | 99 | 21 | 42 | 23 | 0 | 0 | 20 | 20 |
| Cc1ccc(C)c(NC(=O)Nc2ccc(C)c(-c3ccc(C(=O)Nc4ccncc4)cc3)c2)c1 [GSK1398473] | 0 | 18 | 3 | 14 | 0 | 8 | 0 | 0 | 3 | 17 | 0 | 5 | 8 | 0 | 26 | 0 | 0 | 8 | 3 | 6 |
| O=C(O)C(F)(F)F.O=c1[nH]ccc2nc(N[C@@H]3CCNC3)nc(Nc3ccc4c(c3)S(=O)(=O)CC4)c12 [GSK2181306] | 97.8 | 59 | 92.7 | 90.1 | 91.7 | 98.6 | 97.2 | 73 | 18 | 99.7 | 99 | 25 | 48 | 0 | 92.1 | 0 | 88 | 96.9 | 100 | 90.6 |
| Cl.Cl.NC(CNC(=O)c1cc(Br)c(-c2ccnc3[nH]ccc23)s1)c1ccccc1 (stereo not shown) [GSK1322949] | 0 | 16 | 39 | 51 | 16 | 66 | 46 | 6 | 4 | 20 | 74 | 0 | 0 | 0 | 80 | 80 | 83 | 61 | 53 | 20 |
| COC(=O)Nc1nc2ccc(Oc3ccc(CC(=O)Nc4cc(C(F)(F)F)ccc4F)cc3)cc2[nH]1 [GW680903] | 0 | 9 | 9 | 10 | 4 | 0 | 0 | 0 | 0 | 2 | 0 | 0 | 0 | 0 | 31 | 0 | 0 | 0 | 0 | 0 |
